Bioassay records (PubChem BioAssay)
An excerpt weighted towards active compounds, which were near 14% of everything screened.
Pf growth 96h: P. falciparum growth inhibition at 96 hours; P. falciparum luciferase reporter growth, 96 h; Potency, µM (highest dose often 28.7 µM), for inactives: at the highest dose activity change, negative = inhibition, hits mostly inhibitors; hit rate 6.9% among 320,000; further: potency means the concentration at half of the fitted maximal effect
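Luminescence readout: decreased luciferase signal marks inhibited growth of reporter-expressing P. falciparum in infected red cells (2% hematocrit, 0.05% parasitemia final), exposed to compound two generations (96 h, 37 C, 5% CO2).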
Sm TGR inh: inhibitors of Schistosoma mansoni thioredoxin glutathione reductase; purified TGR, DTNB reduction, TNB absorbance 405 nm; Potency, µM (doses to about 114 µM), for the others: at the highest dose activity change, negative = inhibition, actives largely listed as inhibitors; hit rate 3% among 360,000; further: potency means the concentration at half of the fitted maximal effect; nearly all actives have a fitted effect of over 60% in size
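TGR 20 nM + NADPH 100 uM (dispensed conc.), cpd preinc 15 min RT; start with NADPH (500 uM addition) then DTNB (15 mM addition). Kinetic TNB absorbance, 405 nm filter. Four-parameter Hill fit across titration.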
FBPA Giardia inh: inhibitors of Giardia lamblia fructose-1,6-bisphosphate aldolase; AID 2451; hit rate 0.71% among 290,000; purified Giardia FBPA; Potency, µM (series often up to 59.6 µM), for the others: top-dose activity, negative = inhibition, actives largely listed as inhibitors; further: potency means the concentration at half of the fitted maximal effect; nearly all actives have a fitted effect of over 55% in size
Target sequence (A8B2U2 whole entry, looked up): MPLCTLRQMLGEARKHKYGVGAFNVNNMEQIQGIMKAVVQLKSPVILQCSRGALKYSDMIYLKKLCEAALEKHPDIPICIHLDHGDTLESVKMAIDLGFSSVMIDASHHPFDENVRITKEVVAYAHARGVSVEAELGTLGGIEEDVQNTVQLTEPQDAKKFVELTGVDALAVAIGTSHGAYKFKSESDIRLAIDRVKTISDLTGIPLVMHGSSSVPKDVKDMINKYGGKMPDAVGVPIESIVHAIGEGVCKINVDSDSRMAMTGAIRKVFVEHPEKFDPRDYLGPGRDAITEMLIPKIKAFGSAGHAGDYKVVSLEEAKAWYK
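40 nM FBPA preincubated 10 min at RT with compound (up to 57.5 uM final), then substrate plus GAPDH/TPI/NAD/arsenate coupling and diaphorase/resazurin added. Fluorescence read after 20 min at RT, 525/598 nm.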
Pf growth 48h: inhibits P. falciparum growth in the first generation, 48 h; P. falciparum luciferase growth in erythrocytes, 48 h; AID 504832; Potency, µM (series often up to 28.7 µM), for the others: at the top dose activity change, negative = inhibition, actives largely listed as inhibitors; hit rate 5.9% among 310,000; further: potency means the concentration at half of the fitted maximal effect
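In quantitative HTS format, infected erythrocytes bearing luciferase-reporter parasites were treated for a single generation at 37 C. Luminescence after adding detection reagent served as the growth measure.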
HCMV antiviral: human cytomegalovirus inhibition; HFF cells, HCMV-luciferase reporter, 72 h; hits give low values; activity change, negative = inhibition, % at 57.5 µM; hit rate 4.5% among 410,000; AID 1259415; in the data active means activity change below about -60%; inconclusive means no clear call, values can overlap the other calls; inactive means above about -39%
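Luciferase read-out from HCMV-luciferase-infected HFFs (MOI 1 PFU/cell) 72 h post infection at 37C; compounds added after 16 h cell attachment; activity normalized between buffer-only basal and Salinomycin (10uM) inhibitor controls.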
Starred values were filed as active, the others as inactive; ? = inconclusive; · = not tested or not shown; [ ] = remark or other dose. Unless noted, the call rests on the fitted dose curve; in most records, active means well fitted curve in the direction sought with a large enough effect; inconclusive means small, poorly fitted or top-dose-only effect, or another doubt; inactive means no such curve, though single readings can be large; an effect the other way counts as inactive or inconclusive. On the % scale 0 is the no-effect control and ±100 the full control effect.

SMILES	Pf growth 96h	Sm TGR inh	FBPA Giardia inh	Pf growth 48h	HCMV antiviral
COc1cccc(-c2cnc3c(NC=O)cc(-c4ccc(OC)cc4OC)cn23)c1	·	·	·	·	-92.1*
Cc1ccc2nc(-c3ccncc3)cc(C(=O)N3CCOCC3)c2c1	10.4µM*	-2.2%	·	-16.7%	·
COc1ccccc1CCNC(=O)c1ccc(NC(=O)CC2SC(N3CCCCC3)=NC2=O)cc1 (stereo unspecified)	10.4µM*	8.3%	·	11.7µM*	2.7
CCOC(=O)c1cc(C)n(CC2CCC(C(=O)Nc3ccc(OC)c(OC)c3)CC2)c1C (stereo unspecified)	·	43.4%	·	·	11.2
Cc1cc2[nH]c3c4ccccc4nc(C)c3c2cc1C	·	·	·	·	-101.0*
C/C(=N\NC(=O)COc1ccc(C(C)(C)C)cc1)c1ccc(-n2ccnc2)cc1	10.4µM*	-1.4%	1.6%	-78.1%	47.6
CC(C)(C)CNC(=O)c1cccc2c1C(=O)c1ccc(-c3cc4ccccc4o3)cc1S2(=O)=O	·	·	·	·	6.0
Cn1c(SCC(=O)N2CCN(c3ccccc3)CC2)nnc1-c1cc2ccccc2o1	?	-0.7%	0.0%	-12.3%	-65.9*
O=C(NC(NNc1ccc([N+](=O)[O-])cc1)(C(F)(F)F)C(F)(F)F)c1ccccc1Cl	?	?	-9.9%	-6.5%	5.7
S=c1c2c(nc3nc[nH]n13)CCC2	1.65µM*	17.8µM*	2.51µM*	2.08µM*	-22.7
COc1ccccc1CN1CCNC(=O)C1CC(=O)NCCCn1cccn1 (stereo unspecified)	10.8%	-2.6%	-21.0%	5.9%	-1.8
Cc1nn(CC(=O)NC(C)c2ccccc2)c(=O)c2cc3occc3n12 (stereo unspecified)	·	0.4%	·	·	-14.1
CCN(CC)S(=O)(=O)c1cc(NC(=O)Cn2ncc(Cl)c(Cl)c2=O)ccc1C	-24.6%	0.562µM*	0.9%	?	-79.1*
COc1cc(/C=C(/C#N)c2nc3ccccc3[nH]2)ccc1OCC(=O)Nc1ccccc1C	1.47µM*	-2.0%	1.8%	?	-26.7
Cc1[nH]c2ccccc2c1SCCNC(=O)c1ccc(S(=O)(=O)N2CCCC2)cc1	13.1µM*	-13.2%	0.8%	?	-3.1
C=CCn1c(NS(=O)(=O)c2ccccc2)c(S(=O)(=O)c2ccc(C)cc2)c2nc3ccccc3nc21	?	?	0.141µM*	3.29µM*	61.9
COc1cccc(NC(=O)CN(C)C(=O)c2cc(C)oc2C)c1	-3.9%	0.4%	·	-18.1%	-7.6
O=C(C[n+]1cc(Br)cc2ccccc21)c1ccc(Br)cc1	?	-12.7%	8.5%	-15.9%	141.1
COC(=O)c1ccc2c(=O)n(CC3CCCO3)c(SCC(=O)Nc3ccc(OC)cc3OC)nc2c1 (stereo unspecified)	?	2.2%	0.3%	6.57µM*	20.5
O=C(NCc1ccc(Cl)cc1)c1ccc(CS(=O)Cc2cccc(Cl)c2)o1 (stereo unspecified)	-1.3%	-17.1%	·	4.0%	-11.6
CCOC(=O)c1c(C)n(CC)c2c1cc(O)c1ccccc12	6.3%	0.6%	-3.1%	-33.9%	-21.3
O=C(CC1CC1)N1CC(=O)N2[C@H](CO)[C@@H](c3ccc(Br)cc3)[C@@H]2C1	·	·	·	·	5.3
CCN1CCN(C(=O)NC(C(=O)NC2C(=O)N3C2SC(C)(C)C3C(=O)O)c2ccccc2)C(=O)C1=O (stereo unspecified)	·	·	-3.1%	·	·
CCOc1ccc(C(=O)NCc2ccncc2)cc1	4.15µM*	14.0%	0.9%	6.5%	33.0
CCOc1ccccc1C(=O)Nc1nnc(COC)s1	-21.5%	17.0%	31.8%	12.9%	6.1
SMILES	Pf growth 96h	Sm TGR inh	FBPA Giardia inh	Pf growth 48h	HCMV antiviral
Cc1cccc(N2C(=O)CSC23CCCCC3)c1	1.47µM*	6.0%	7.0%	-20.6%	?
Cc1ccc(S(=O)(=O)N(CC(=O)N/N=C/c2cccc(C)c2)c2cccc3cccnc23)cc1	-23.2%	3.4%	-2.0%	?	?
C[C@@H]1COc2cc(NCCCN3CCOCC3)ccc2S(=O)(=O)N1	·	·	·	·	1.7
CN1CCN(C(=O)CN2C(=O)COc3ccc(S(=O)(=O)N4CCOCC4)cc32)CC1	5.22µM*	-17.4%	2.7%	-0.5%	34.7
COc1ccccc1OCC#CCN1CCCC1	?	·	?	7.0%	26.7
COc1cc(NC(=O)c2ccc(NS(=O)(=O)c3c(C)noc3C)cc2)cc(OC)c1	0.329µM*	-1.6%	8.0%	?	30.8
Cc1ccc(-c2nnc(CSc3nc4cc5c(cc4cc3C)OCO5)o2)cc1	13.1µM*	11.8%	-3.0%	9.3%	-35.7
Cc1ccc(-c2nc3sc(CCNS(=O)(=O)c4cc(F)ccc4F)c(C)n3n2)cc1	·	5.3%	·	·	?
CCc1ccc(OCc2nc(-c3ccc(OC)cc3)no2)c(Br)c1	·	4.9%	·	·	-31.7
COC(=O)C1=C(c2ccc(F)cc2F)C[C@@H]2CC[C@H]1N2C(=O)NCCOc1ccccc1Cl	10.4µM*	-2.4%	·	?	·
COc1ccccc1CNC(=O)c1ccc(CS(=O)Cc2cccc(Cl)c2)o1 (stereo unspecified)	-3.1%	22.4µM*	·	-2.6%	84.9
COc1ccc(NC(=O)c2ccc(Cl)c(S(=O)(=O)N3CC(C)OC(C)C3)c2)cn1 (stereo unspecified)	10.4µM*	0.4%	·	8.28µM*	-89.7*
CC12CC(NC(=O)N1c1ccc(C(=O)N3CCN(c4ccc(F)cc4)CC3)cc1)c1ccccc1O2 (stereo unspecified)	·	-1.8%	4.4%	?	-16.6
COc1ccc(-n2c(N)c(C(=O)NCc3ccco3)sc2=S)cc1	?	-1.1%	-20.6%	?	-2.4
COc1ccc2ccc3ccc(OC)c(OC(C)=O)c3c2c1	·	·	·	·	-10.4
CCCCCCCCCCCCC(=O)N1CCCC[C@H]1CNC(=O)[C@@H](N)CCCCN	·	·	9.0%	·	·
CCN1C(=O)/C(=C/C=C2/Sc3ccccc3N2CCO)SC1=S	17.8%	0.0%	-6.6%	-6.1%	-10.6
N=c1n(Cc2ccccc2)c2ccccc2n1Cc1ccccc1	?	2.4%	4.7%	10.4µM*	?
C=C(C)COc1ccc(-c2nc(N)ncc2-c2ccc(Cl)cc2)c(O)c1	?	-1.0%	0.0%	13.1µM*	-25.0
CC(C)C[C@@]12C(=O)N(c3cccc(F)c3)C(=O)N1[C@H](c1ccc(F)cc1)[C@@H]1C(=O)N(C3CCCCC3)C(=O)[C@@H]12	?	3.0%	·	10.4µM*	-25.6
Cc1ccc(C(CCNC(C)c2cccs2)c2ccco2)cc1 (stereo unspecified)	?	-6.0%	2.5%	10.4µM*	-60.9*
